The list is not random: actives were taken first. Their share in the collection is about 1.2%.
Cardiac RTF inh: cardiac RTF calcium sensitivity inhibitors, primary screen, biochemical, IANBD-TnC fluorescence, EC70 calcium. IANBD-labeled cardiac RTF, Ca2+ fluorescence. hit rate 0.12% among 340,000. inhibition, % at 7.15 µM. AID 493244, 2011. Troponin I, cardiac muscle (Homo sapiens) + Troponin T, cardiac muscle (Homo sapiens) + …;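 active means inhibition above the mean inhibition of all tested compounds plus 3 SD, cut at about 17% in these data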;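 further: assay run at fixed EC70 calcium of 1.6 mM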
E coli Lon inh: inhibitors of E. coli Lon protease, primary screen, biochemical, fluorescence polarization; P0A9M0; purified E. coli Lon protease; inhibition, % at 7.94 µM; hit rate 0.42% among 360,000; in the data active means inhibition above about 13%, passing the limit was not always enough;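 further: 0% = enzyme with probe and DMSO and 100% = no enzyme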
cardiac RTF act: cardiac RTF calcium sensitivity activators, primary screen, biochemical, IANBD-TnC fluorescence, EC20 calcium; Troponin I, cardiac muscle (Homo sapiens) + Troponin T, cardiac muscle (Homo sapiens) + …; IANBD-labeled TnC RTF fluorescence at EC20 calcium; 0% EC20 calcium, 100% full calcium; activation, % at 7.2 µM; hit rate 0.24% among 340,000;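 active means activation above the mean over all tested compounds plus 3 SD, cut at about 30% in these data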;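 further: rise in fluorescence read as greater calcium sensitivity of cardiac thin filaments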
GLD-1 RNA inh: GLD-1/TGE RNA complex disruptors, primary screen, biochemical, fluorescence polarization; Female germline-specific tumor suppressor gld-1 (Caenorhabditis elegans), Q17339; purified GLD-1 + fluorescein TGE RNA; AID 2280, 2010; inhibition, % at 5.96 µM; hit rate 0.44% among 320,000;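 active means percent inhibition above a per-plate cutoff, the plate mean of test compounds plus 3 SD, cut at about 30% in these data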;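 further: 0% = DMSO wells with GLD-1 and probe and 100% = wells lacking GLD-1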
Bcl-xL primary: inhibitors of human Bcl-xL, primary screen, biochemical, fluorescence polarization, HTS; Bcl-2-like protein 1 (Homo sapiens), Q07817; GST-Bcl-xL / FITC-Bim BH3 peptide fluorescence polarization; inhibition, % at 10.9 µM; hit rate 0.7% among 320,000; AID 2129, 2009;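 active means inhibition above the mean of all tested compounds plus 3 SD, cutoff set per campaign, cut at about 30% in these data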;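 further: 0% = DMSO wells and 100% = unlabeled Bim-BH3 peptide competitor; inhibitors lower millipolarization by displacing the labeled peptide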
* hit, by the source's call; i = inactive; x = not tested or not shown.

SMILES	Cardiac RTF inh	E coli Lon inh	cardiac RTF act	GLD-1 RNA inh	Bcl-xL primary
O=[N+]([O-])c1ccc(N2N=C(c3ccccc3)CC2c2ccccc2O)cc1 (stereo not given)	-53	-222	47*	x	x
CCOc1ccc(NC(=O)/C(C#N)=C\c2ccc(N3CCCC3)c(C)c2)cc1	-52	-136	72*	x	x
CCSC1=N/C(=C\C=C2/Oc3ccccc3N2CC)C(=O)S1	-46	-260	39*	-204	-94
CCOC(=O)c1sc(-c2ccc(C(F)(F)F)cc2)nc1O	-5	1	0	12	36*
CC(NS(=O)(=O)c1ccc(Cl)cc1)C(=O)NCCC1=CCCCC1 (stereo not given)	-11	2	9	5	6
Cc1nc(S(=O)(=O)N(C)c2ccccc2)c(C#N)c(C)c1Cl	-9	-1	6	0	31*
CSc1nnc(N2C(=O)C(O)=C(C(=O)c3ccco3)C2c2ccccc2F)s1 (stereo not given)	-7	-1	10	86*	70*
O=C(NCc1ccco1)c1cc(NS(=O)(=O)c2cccc([N+](=O)[O-])c2)ccc1O	-1	-1	-2	-2	11
Cc1cc(NC(=O)NC(=O)c2cccc(OC(F)(F)C(F)F)c2)n[nH]1	2	-4	-2	8	0
Cc1nnc(NC(=O)c2sc3nc(-c4cccs4)cc(C(F)(F)F)c3c2N)s1	-45	-104	23	-37	21
COc1ccc(NC(C)=O)cc1S(=O)(=O)N1CCn2cccc2C1C (stereo not given)	-1	0	2	3	12
N#CC1=C(N)C(C#N)(C#N)C(c2cccnc2)C2COCC=C12 (stereo not given)	2	4	4	23	27
Nc1c(C(=O)Nc2ccc(S(=O)(=O)N3CCCC3)cc2)sc2nc3ccc(OC(F)(F)F)cc3cc12	-21	-41	16	23	57*
CCN1/C(=N\N)c2cccc3cccc1c23	-33	-32	9	22	52*
COC(=O)C(C#N)c1nc2ccccc2nc1N1CCCC1 (stereo not given)	-8	-20	-1	7	-1
Cc1ncc(CO)c(/C=N/Nc2ccc(C(F)(F)F)cn2)c1O	9	-33	-3	5	40*
O=C(O)CN1C(=O)/C(=C/c2ccc(N3CCCCC3)o2)SC1=S	-13	-7	15	10	23
OCC[n+]1ccc(/C=C/c2c[nH]c3ccccc23)cc1	-275	-255	189*	50*	7
O=C(NCc1ccccn1)C(=O)NCC(c1ccco1)N1CCN(c2ccc(F)cc2)CC1 (stereo not given)	5	0	1	4	32*
Cn1cccc1C1C=C(c2ccc(C(C)(C)C)cc2)Nc2ncnn21 (stereo not given)	-1	-7	4	1	-1
CCCN1C(=O)/C(=C/c2ccc(N3CCCC3)c(C)c2)NC1=S	-196	i	68*	-95	-7
O=C1CN(C(=O)c2ccccc2F)c2ccccc2N1	-4	2	9	2	-1
Cc1ccc(S(=O)(=O)c2c(N)n(Cc3ccco3)c3nc4ccccc4nc23)cc1C	-22	-52	12	20	32*
CCOC(=O)c1c(C=O)c(C)n(Cc2ccc(C)cc2)c1C	-5	-6	5	2	8
CC1=C(C#N)C(/C=N/OCc2ccc(Cl)cc2)CC(=O)N1 (stereo not given)	-7	-4	1	5	11
SMILES	Cardiac RTF inh	E coli Lon inh	cardiac RTF act	GLD-1 RNA inh	Bcl-xL primary
CCc1ccc(CN(C)Cc2nc(Cc3ccc(OC)c(OC)c3)no2)nc1	-7	-3	-2	5	2
CC1(OC(=O)c2cccs2)C(=O)C=C2C=C(C3CC3)OC=C2C1=O (stereo not given)	-7	14	-1	35*	27
ClCc1csc(-c2ccc(Cl)cc2)n1	-2	-1	-2	0	2
COc1ccc(N2CCN(C(=O)C(=O)c3cn(CC(=O)N4CCCCCC4)c4ccccc34)CC2)cc1	1	12	0	17	10
CC(=O)N1CC=C2C(C#N)=C(N)C(C#N)(C#N)C(CCc3ccccc3)C2C1 (stereo not given)	-12	5	7	6	13
Cc1cccc(NC(=O)C(C)Sc2nnc(-c3cccnc3)o2)c1 (stereo not given)	-4	0	-3	6	-1
O=C(NCc1ccccc1)c1ccc(=O)[nH]n1	1	-5	-2	5	3
Cc1ccccc1OCC(=O)Nc1cccc(S(=O)(=O)NC2=NCCC2)c1	4	-3	5	9	5
COC(=O)c1cccc(NC(=O)COC(=O)CSc2nc(C)cc(C)n2)c1	-4	-1	1	4	135*

Assay outcomes: PubChem BioAssay, The Scripps Research Institute Molecular Screening Center
